From PubChem BioAssay (NCI)
About 83,000 compounds went through this panel and 20% of them were active in at least one assay; those are over-represented in the sample as a whole.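 Method: cells in 96-well plates; compound added at one concentration; 48 h incubation; percent growth measured; values under 10 scored active.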 Unmarked numbers belong to inactive results. Active and inactive are the calls of the source.

The compounds below were run on HCC-2998 colon (assay: NCI-60 one-dose screen, 48 h (100 = growth as untreated, 0 = no growth, -100 = all killed)). Settings: 10 µM unless noted.
`NC(=O)c1cc(Cl)ccc1NC(=O)COc1ccccc1` gave a growth of 83.1%. `CCC12CCC3c4ccc(O)cc4CCC3C1CC(O)C2O` (centres undefined) was tested, and the growth was 75.9%. In the case of `O=C1NC(=S)S/C1=C\c1cccc([N+](=O)[O-])c1`, the growth is reported as 87.4%. For `Cn1c2ccccc2c2nn(C(=O)c3ccccc3)c(=O)nc21`, the growth was 107%. `COc1ccc(-c2c3c(N)c4c(nc3nc3c2c(C)nn3-c2ccccc2)CCCCC4)cc1` showed a growth of 86.6%. Compound `O=c1[nH]c(-c2ccccn2)nc2sc3c(c12)CCCCCC3` has a growth of 53.5%. `COc1c(O)c2c3c(c1OC)-c1ccccc1CC3N(S(=O)(=O)c1ccc(C)cc1)CC2` (centres undefined) was tested, and the growth was 89.6%. In the case of `COc1cc(-c2nc3ccccc3o2)cc(CN2CCN(c3ccccc3)CC2)c1O`, the growth is reported as 85.5%. In the case of `O=C1/C(=C/c2ccccc2F)CNC/C1=C\c1ccccc1F`, the growth is reported as -89.2% (active). `CN([N-]C(=O)CC(=O)[N-]N(C)C(=S)c1ccccc1)C(=S)c1ccccc1.[Cu+2]` was tested, and the growth was -94.2% (active). Compound `COC(=O)c1ccc(C(=O)Nc2ccccc2N)cc1` has a growth of 85.8%. `FC(F)(F)c1cc(CNc2ncc(Br)c(Cl)n2)cc(C(F)(F)F)c1` was tested, and the growth was 102%. `COc1ccc(NC(=O)COc2ccccc2)c(C(N)=O)c1` was tested, and the growth was 46.5%. Work on `Cn1c2ccccc2c2nn(Cc3ccccc3)c(=O)nc21` yielded a growth of 114%. `CCCCNNC(=O)c1ccc(Br)cc1` gave a growth of 61.4%. Work on `Cc1nc2cc(Nc3nc(Nc4ccc(F)cc4)nc(-c4cccs4)n3)ccc2n1Cc1ccccc1` yielded a growth of 72.1%. Work on `Cc1ccc(C2SCC(=O)N2NC(=O)c2[nH]c3ccc(F)cc3c2-c2ccccc2)cc1` (centres undefined) yielded a growth of 70.2%. With `O=S(=O)(OCCO)c1ccccc1` the growth was 113%. `Cc1ccc(S(=O)(=O)N2CCc3ccc(O)c4c3C2CCc2ccccc2-4)cc1` (centres undefined) gave a growth of 104%. `Cc1nc2cc(Nc3nc(N4CCOCC4)nc(N4CCN(C)CC4)n3)ccc2n1Cc1ccccc1` gave a growth of 113%. With `Clc1ccc(C2=NN(c3ccccc3)[C@H](c3cn(-c4ccccc4)nc3-c3ccccc3)C2)cc1` the growth was 103%. For `COc1cccc(OC)c1OC(=O)c1ccccc1`, the growth was 94.3%. With `CCSc1nnc2c3cc(Br)ccc3n(C)c2n1` the growth was 111%. With `Cc1nn(-c2ccccc2)c2nc3nc4c(c(N)c3c(-c3ccc(Cl)cc3)c12)CCCC4` the growth was 113%. Work on `Cc1ccc(S(=O)(=O)N(c2ccc(Cl)cc2)c2ccc(Br)cc2C(=O)O)cc1` yielded a growth of 115%. `Cc1ccc2c(c1)c(Sc1ccc(C(=O)NO)cc1)c1n2CN(C)CC1` gave a growth of 14.9%. For `COc1cc(CNCCCN2C(=O)c3ccc4c5c(ccc(c35)C2=O)C(=O)N(CCCNCc2cc(OC)c(OC)c(OC)c2)C4=O)cc(OC)c1OC`, the growth was -92.4% (active). In the case of `CCCCCCCCCCCC(=O)[O][Sn]([CH2]CCC)([CH2]CCC)[CH2]CCC`, the growth is reported as -92.2% (active). `COc1cc(NC(=O)COc2ccccc2)c(C(N)=O)cc1OC` gave a growth of 47.1%. `C=CC(=O)N1CC2(CCC(n3nc(-c4ccc(Oc5ccccc5)cc4)c4c(N)ncnc43)CC2)C1` was tested, and the growth was -77.8% (active). Work on `CC(=O)OC[C@H](O)[C@@]1(O)CC[C@H]2[C@@H]3CCC4=CC(=O)CC[C@]4(C)[C@H]3[C@@H](O)C[C@@]21C` yielded a growth of 103%. In the case of `COc1cc(/C=C/C(=O)C(=Cc2ccc(F)c(F)c2)C(=O)/C=C/c2ccc(O)c(OC)c2)ccc1O`, the growth is reported as -71.9% (active). For `CCOC(=O)c1cc2c(n(C)c1=O)-c1cnn(-c3ccc(OC)cc3)c1CC2`, the growth was 120%. In the case of `Cc1ccc(S(=O)(=O)N2CCc3ccc(O)c4c3C2Cc2ccc3c(c2-4)OCO3)cc1` (centres undefined), the growth is reported as -25.8% (active). With `O=C(Nc1nc2ccccc2[nH]1)C(=O)Nc1nc2ccccc2[nH]1` the growth was 107%.

The compounds below were run on KM12 colon in the same assay as above. Settings: 10 µM unless noted.
With `CCC(=O)Nc1nnc(Cc2ccc(OC)c(OC)c2)s1` the growth was 36.3%. Work on `NC(=O)c1cc(Cl)ccc1NC(=O)COc1ccccc1` yielded a growth of 38.3%. Compound `CCC12CCC3c4ccc(O)cc4CCC3C1CC(O)C2O` (centres undefined) has a growth of 53.5%. `O=C1NC(=S)S/C1=C\c1cccc([N+](=O)[O-])c1` was tested, and the growth was 103%. `CCCCCn1c(=N)n(CC(O)COc2cccc(C)c2)c2ccccc21` (centres undefined) was tested, and the growth was 6.37% (active). `Cn1c2ccccc2c2nn(C(=O)c3ccccc3)c(=O)nc21` gave a growth of 106%. `N#CC1=C(N)Oc2cc(N)ccc2C1c1ccc(F)cc1` (centres undefined) was tested, and the growth was 49.7%. `COc1ccc(-c2c3c(N)c4c(nc3nc3c2c(C)nn3-c2ccccc2)CCCCC4)cc1` was tested, and the growth was 84.2%. In the case of `CC(C)OC1=C(Cl)C(=O)c2ccccc2C1=O`, the growth is reported as 41.2%. `O=c1[nH]c(-c2ccccn2)nc2sc3c(c12)CCCCCC3` gave a growth of 33.6%. `COc1c(O)c2c3c(c1OC)-c1ccccc1CC3N(S(=O)(=O)c1ccc(C)cc1)CC2` (centres undefined) gave a growth of 27.8%. With `COc1cc(-c2nc3ccccc3o2)cc(CN2CCN(c3ccccc3)CC2)c1O` the growth was 49.8%. In the case of `O=C1/C(=C/c2ccccc2F)CNC/C1=C\c1ccccc1F`, the growth is reported as -80.1% (active). `CN([N-]C(=O)CC(=O)[N-]N(C)C(=S)c1ccccc1)C(=S)c1ccccc1.[Cu+2]` was tested, and the growth was -74.8% (active). For `COC(=O)c1ccc(C(=O)Nc2ccccc2N)cc1`, the growth was 86.3%. Compound `FC(F)(F)c1cc(CNc2ncc(Br)c(Cl)n2)cc(C(F)(F)F)c1` has a growth of 105%. With `COc1ccc(NC(=O)COc2ccccc2)c(C(N)=O)c1` the growth was 25.2%. Compound `Cn1c2ccccc2c2nn(Cc3ccccc3)c(=O)nc21` has a growth of 104%. In the case of `CCCCNNC(=O)c1ccc(Br)cc1`, the growth is reported as 78.1%. For `Cc1nc2cc(Nc3nc(Nc4ccc(F)cc4)nc(-c4cccs4)n3)ccc2n1Cc1ccccc1`, the growth was 25.2%. `Cc1ccc(C2SCC(=O)N2NC(=O)c2[nH]c3ccc(F)cc3c2-c2ccccc2)cc1` (centres undefined) gave a growth of 96.1%. With `O=S(=O)(OCCO)c1ccccc1` the growth was 103%. `Cc1ccc(S(=O)(=O)N2CCc3ccc(O)c4c3C2CCc2ccccc2-4)cc1` (centres undefined) showed a growth of 95.2%. `Cc1nc2cc(Nc3nc(N4CCOCC4)nc(N4CCN(C)CC4)n3)ccc2n1Cc1ccccc1` was tested, and the growth was 115%. `Clc1ccc(C2=NN(c3ccccc3)[C@H](c3cn(-c4ccccc4)nc3-c3ccccc3)C2)cc1` showed a growth of 104%. With `CCSc1nnc2c3cc(Br)ccc3n(C)c2n1` the growth was 103%. `Cc1nn(-c2ccccc2)c2nc3nc4c(c(N)c3c(-c3ccc(Cl)cc3)c12)CCCC4` showed a growth of 105%. With `Cc1ccc(S(=O)(=O)N(c2ccc(Cl)cc2)c2ccc(Br)cc2C(=O)O)cc1` the growth was 108%. Compound `Cc1ccc2c(c1)c(Sc1ccc(C(=O)NO)cc1)c1n2CN(C)CC1` has a growth of 27.7%. For `COc1cc(CNCCCN2C(=O)c3ccc4c5c(ccc(c35)C2=O)C(=O)N(CCCNCc2cc(OC)c(OC)c(OC)c2)C4=O)cc(OC)c1OC`, the growth was -86.9% (active). With `CCCCCCCCCCCC(=O)[O][Sn]([CH2]CCC)([CH2]CCC)[CH2]CCC` the growth was -91.4% (active). `COc1cc(NC(=O)COc2ccccc2)c(C(N)=O)cc1OC` was tested, and the growth was 29.3%. For `C=CC(=O)N1CC2(CCC(n3nc(-c4ccc(Oc5ccccc5)cc4)c4c(N)ncnc43)CC2)C1`, the growth was -29.1% (active). In the case of `CC(=O)OC[C@H](O)[C@@]1(O)CC[C@H]2[C@@H]3CCC4=CC(=O)CC[C@]4(C)[C@H]3[C@@H](O)C[C@@]21C`, the growth is reported as 105%. For `Cc1ccc(S(=O)(=O)N2CCc3ccc(O)c4c3C2Cc2cc(Cl)ccc2-4)cc1` (centres undefined), the growth was 30.8%. With `COc1cc(/C=C/C(=O)C(=Cc2ccc(F)c(F)c2)C(=O)/C=C/c2ccc(O)c(OC)c2)ccc1O` the growth was 1.53% (active). `CCOC(=O)c1cc2c(n(C)c1=O)-c1cnn(-c3ccc(OC)cc3)c1CC2` was tested, and the growth was 112%. For `Cc1ccc(S(=O)(=O)N2CCc3ccc(O)c4c3C2Cc2ccc3c(c2-4)OCO3)cc1` (centres undefined), the growth was 12.5%. Work on `O=C(Nc1nc2ccccc2[nH]1)C(=O)Nc1nc2ccccc2[nH]1` yielded a growth of 101%.
